We go through 34 molecules from PubChem BioAssay (NCATS).

“And” between values parts separate entries of the source, which are not always exact repeats. Equal entries are not always repeated. Results filed as inconclusive are left out. The source made the active and inactive calls. Calls follow the shape of the dose curve; as a rule, active = well fitted curve in the direction sought with a large enough effect; inconclusive = small, poorly fitted or top-dose-only effect, or another doubt; inactive = no such curve, though single readings can be large; an effect the other way counts as inactive or inconclusive.
Also: nearly all actives have a fitted effect of over 70% in size.
Potency is read from the fitted curve at half-maximal effect.

A short description of the first experiment: Primary qHTS for inhibitors of nuclear receptor binding SET domain protein 2 (NSD2) in an isogenic RCH-ACV NSD2 p.E1099K mutant (9B) (AID 1645876). Conditions: RCH-ACV NSD2 E1099K (9B) viability, CellTiter-Glo, 72 h; series mostly up to 44.9 µM; activity change, negative = viability loss: at the top concentration. In general terms: In qHTS, concentration-response curves come from the screen itself.
In the case of `CCN1CCN(Cc2ccc(-c3cc4c(N[C@H](C)c5ccccc5)ncnc4[nH]3)cc2)CC1`, the Potency is 9.34 µM (active).
In the case of `CC(C)C[C@H](NC(=O)CNC(=O)c1cc(Cl)ccc1Cl)B(O)O`, the Potency is 0.148 µM (active).
Turning to `COc1cc2ncn(-c3cc(OCc4ccccc4C(F)(F)F)c(C(N)=O)s3)c2cc1OC`, the Potency is 562 nM (active) and 1.05 µM (active).

Another experiment can be described thus: Primary qHTS for inhibitors of nuclear receptor binding SET domain protein 2 (NSD2) in an RCH-ACV wild type WT cells (2C) (AID 1645877). As to activity change, negative = cell killing: % is scaled to controls: 0 for no effect and ±100 for the full control effect. Conditions: RCH-ACV (leukaemia line) NSD2 WT (2C) viability, CellTiter-Glo, 72 h; series mostly up to 44.9 µM; activity change, negative = cell killing: at the top concentration.
Take `COC(=O)Nc1nc2ccc(C(=O)c3ccc(F)cc3)cc2[nH]1`: the Potency is 1.03 µM (active) and 372 nM (active).
Same read-out and setting: as for `CC[C@@]1(O)C(=O)OCc2c1cc1n(c2=O)Cc2cc3cc(O)ccc3nc2-1`, the figure is 11.8 nM (active).
In the case of `CC(=O)OCCN1C(=O)c2c(C)nc3ccc(S(=O)(=O)N4CCOCC4)cc3c2C1=O`, the “activity change, negative = cell killing” value is 7.67% (inactive).
As to `Cc1cc(Nc2cc(NC(=O)c3c(Cl)cccc3Cl)ccn2)nc(N)n1`, the Potency is 291 nM (active).
`CC(C)[C@H](C(=O)Nc1ccc(C(=O)NO)cc1)c1ccccc1`: the “activity change, negative = cell killing” value was -98.8% (inactive).
Consider `Cc1cc(Nc2cc(N3CCN(C)CC3)nc(Sc3ccc(NC(=O)C4CC4)cc3)n2)n[nH]1`, for which the Potency was 46.8 nM (active).
The same measure, in the same setting: the value for `C=CC(=O)Nc1cc2c(Nc3ccc(F)c(Cl)c3)ncnc2cc1C#CC(C)(C)N1CCN(C)CC1` was 2630 nM (active).
`CC(C)(C)c1cc(NC(=O)Nc2ccc(-c3cn4c(n3)sc3cc(OCCN5CCOCC5)ccc34)cc2)no1`: the “activity change, negative = cell killing” value was -5.31% (inactive).
As to `COCCOc1ccc2c(c1)ncn2-c1ccc2cccc(N3CCC(N)CC3)c2n1`, the Potency is 2.3 µM (active) and 2.35 µM (active).
On the same count and under the same terms, as for `c1nc2nc(Nc3ccc(N4CCOCC4)cc3)nc(NC3CCCCC3)c2[nH]1`, the figure is 563 nM (active) and 525 nM (active); as for `COc1cccc2nc(-c3cccs3)nc(NN3C(=O)C=C(C)C3=O)c12`, 263 nM (active); as for `c1cc(-c2cnn3cc(-c4ccc(OCCN5CCCCC5)cc4)cnc23)ccn1`, 2.91 µM (active) and 3.32 µM (active).
On to `C[C@@H]1COC(Nc2ccc3ncnc(Nc4ccc(OCc5nccs5)c(Cl)c4)c3c2)=N1`, for which the Potency is 11800 nM (active).
Same read-out and setting: the value for `CC[C@@H]1C(=O)N(C)c2cnc(Nc3ccc(C(=O)NC4CCN(C)CC4)cc3OC)nc2N1C1CCCC1` was 37.2 nM (active).
With `O=c1[nH]c(=O)n(C2CCCO2)cc1F` (configuration not stated), the “activity change, negative = cell killing” value was 3.2% (inactive).
On to `CN1CCN(c2cc(C(=O)Nc3ccc4c(c3)-c3c(c(C(N)=O)nn3-c3ccc(F)cc3)CC4)c(Cl)cn2)CC1`, for which the Potency was 8330 nM (active).
Same read-out and setting: the value for `CCc1c2c(nc3ccc(O)cc13)-c1cc3c(c(=O)n1C2)COC(=O)[C@]3(O)CC` was 4.7 nM (active); that for `N#CCNC(=O)c1ccc(-c2ccnc(Nc3ccc(N4CCOCC4)cc3)n2)cc1` was 1.15 µM (active) and 2.95 µM (active).
On the same count and under the same terms, the value for `Nc1cccc(-c2cc3c(Oc4cccc(O)c4)ncnc3[nH]2)c1` was 1.15 µM (active) and 833 nM (active).
With `C[C@]12CC[C@H](O)CC1=CCC1C2CC[C@]2(C)C(n3cnc4ccccc43)=CCC12` (some centres not stated), the “activity change, negative = cell killing” value is 4.78% (inactive).
On to `Cc1c(NC(=O)OC[C@@H]2COCCN2)cn2ncnc(Nc3ccc4c(cnn4Cc4cccc(F)c4)c3)c12`, for which the Potency was 14800 nM (active).
Same read-out and setting: as for `CC(C)c1ccc(Cn2ccc3c4c(N)nc(NC5CC5)nc4ccc32)cc1`, the figure is 417 nM (active); as for `Cc1ccc(C(N)=O)cc1Nc1nccc(-c2cn(C(C)C)c3cnccc23)n1`, 1660 nM (active).
The same measure, in the same setting: as for `O=C(O)c1ccc2cc(-c3ccc(O)c(C45CC6CC(CC(C6)C4)C5)c3)ccc2c1`, the figure is 590 nM (active); as for `NC(=O)Nc1cc(-c2cccc(F)c2)sc1C(=O)N[C@H]1CCCNC1`, 81.7 nM (active) and 74.2 nM (active); as for `C[C@@]12O[C@@H](C[C@]1(O)CO)n1c3ccccc3c3c4c(c5c6ccccc6n2c5c31)CNC4=O`, 66.1 nM (active).
On the same count and under the same terms, as for `Cc1nc(Nc2n[nH]c3c2CN(C(=O)N[C@H](CN(C)C)c2ccccc2)C3(C)C)c2sccc2n1`, the figure is 16.3 nM (active) and 11.8 nM (active); as for `C[C@@H]1CN(CC(=O)Nc2ccc3c(c2)Cc2cccc(-c4cc(=O)cc(N5CCOCC5)o4)c2S3)C[C@H](C)O1`, 4680 nM (active); as for `Nc1cc(C(F)(F)F)c(-c2cc(N3CCOCC3)nc(N3CCOCC3)n2)cn1`, 728 nM (active) and 934 nM (active).
With `CCN(CC)CCCCNc1ncc2cc(-c3cc(OC)cc(OC)c3)c(NC(=O)NC(C)(C)C)nc2n1`, the Potency was 14.6 µM (active) and 14.8 µM (active).
The same measure, in the same setting: the value for `Nc1ccccc1NC(=O)c1ccc(CNC(=O)OCc2cccnc2)cc1` was 459 nM (active) and 662 nM (active); that for `CCN1CCN(Cc2ccc(-c3cc4c(N[C@H](C)c5ccccc5)ncnc4[nH]3)cc2)CC1` was 7420 nM (active).
Consider `CC(C)C[C@H](NC(=O)CNC(=O)c1cc(Cl)ccc1Cl)B(O)O`, for which the Potency is 93.4 nM (active).
Take `COc1cc2ncn(-c3cc(OCc4ccccc4C(F)(F)F)c(C(N)=O)s3)c2cc1OC`: the Potency was 794 nM (active) and 1.18 µM (active).
